Experimental data published in PubChem BioAssay.
The source made the active and inactive calls. Unless noted, the rule behind the calls is not given here.

What was measured:
[1] = resazurin metabolic signal in HepG2 cells – cell-based, resazurin fluorescence, 24 h, PK04 Diversity Set, profiling panel (AID 1172); conditions: HepG2 viability, higher = more signal
[2] = budding yeast growth changes without added modifier – OD600, strain BY4716, 24 h, basal condition, primary screen (AID 1173); conditions: S. cerevisiae BY4716 growth, OD600, 24 h; higher = more signal, called active from +8 up or from −8 down
[3] = viability profiling in MM1S myeloma cells – cell-based, resazurin fluorescence, basal, 24 h, PK04 Diversity Set, profiling panel (AID 1174); conditions: higher = more signal, called active from +8 up or from −8 down;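 note: MM1S multiple myeloma cell line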
[4] = target: Dihydroorotate dehydrogenase (quinone), mitochondrial (Plasmodium falciparum (isolate 3D7)) (UniProt Q08210); assay: inhibition of P. falciparum DHODH – biochemical, C-terminal His tag, absorbance 600 nm, primary screen (AID 1175); conditions: PfDHODH enzyme, DCIP absorbance 600 nm; higher = more signal, called active from +8 up or from −8 down;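 note: recombinant parasite enzyme with a five histidine tag at its C terminus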
Dihydroorotate dehydrogenase (quinone), mitochondrial (Plasmodium falciparum (isolate 3D7)), sequence (Q08210 whole entry, looked up): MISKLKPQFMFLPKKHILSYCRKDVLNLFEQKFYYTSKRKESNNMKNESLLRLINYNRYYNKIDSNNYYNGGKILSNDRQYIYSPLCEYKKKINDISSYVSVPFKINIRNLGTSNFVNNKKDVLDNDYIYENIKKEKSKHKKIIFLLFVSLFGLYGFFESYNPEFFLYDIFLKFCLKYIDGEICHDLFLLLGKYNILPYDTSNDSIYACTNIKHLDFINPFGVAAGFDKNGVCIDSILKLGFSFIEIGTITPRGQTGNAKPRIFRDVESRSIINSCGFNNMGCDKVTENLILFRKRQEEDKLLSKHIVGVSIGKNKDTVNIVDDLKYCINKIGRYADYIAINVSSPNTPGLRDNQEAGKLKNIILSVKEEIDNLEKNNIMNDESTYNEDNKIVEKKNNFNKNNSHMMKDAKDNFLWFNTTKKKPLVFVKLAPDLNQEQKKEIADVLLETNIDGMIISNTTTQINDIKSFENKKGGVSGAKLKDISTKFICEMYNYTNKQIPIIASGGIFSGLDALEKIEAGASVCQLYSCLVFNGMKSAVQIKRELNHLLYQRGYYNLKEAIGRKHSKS

[5] = inhibition of PAO1 biofilm formation – strain PAO1, LB-PBS medium, absorbance 600 nm, primary screen (AID 1176); conditions: P. aeruginosa PAO1 growth/biofilm, A600, 12 h; higher = more signal
[6] = growth modulation of vineyard yeast isolate – strain RM11-1a, OD600, basal, 24 h, primary screen (AID 1177);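 note: cultures grown under basal conditions with no added stressor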; conditions: S. cerevisiae RM11-1a growth, OD600, 24 h; higher = more signal, called active from +8 up or from −8 down
[7] = growth of efflux-deficient E. coli DRC39 – strain DRC39, OD650, 24 h, E. coli filamentation inducers, primary screen (AID 1178);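 note: growth measured as culture turbidity by optical density at 650 nm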; conditions: E. coli DRC39 acrAB, higher = more signal, called active from +8 up or from −8 down
[8] = growth of efflux-deficient E. coli DRC39 – strain DRC39, OD650, 48 h, E. coli filamentation inducers, primary screen (AID 1179);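 note: screen aims at cell division blockers that make cells filament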; conditions: E. coli DRC39 delta-acrAB growth, higher = more signal, called active from +8 up or from −8 down
[9] = viability profiling in RPMI8226 myeloma cells – cell-based, resazurin fluorescence, basal, 24 h, PK04 Diversity Set, profiling panel (AID 1180); conditions: higher = more signal;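 note: RPMI8826 multiple myeloma cell line at 5000 cells per well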
[10] = target: E3 ubiquitin-protein ligase XIAP (Homo sapiens) (UniProt P98170); assay: small molecules binding XIAP protein – biophysical, small-molecule microarray, fluorescence 635 nm, primary screen (AID 1181); conditions: higher = more signal;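 note: score merges 667 nm emission and signal to noise over triplicate slides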
E3 ubiquitin-protein ligase XIAP (Homo sapiens), sequence (P98170 whole entry, looked up, the tested form may be a part): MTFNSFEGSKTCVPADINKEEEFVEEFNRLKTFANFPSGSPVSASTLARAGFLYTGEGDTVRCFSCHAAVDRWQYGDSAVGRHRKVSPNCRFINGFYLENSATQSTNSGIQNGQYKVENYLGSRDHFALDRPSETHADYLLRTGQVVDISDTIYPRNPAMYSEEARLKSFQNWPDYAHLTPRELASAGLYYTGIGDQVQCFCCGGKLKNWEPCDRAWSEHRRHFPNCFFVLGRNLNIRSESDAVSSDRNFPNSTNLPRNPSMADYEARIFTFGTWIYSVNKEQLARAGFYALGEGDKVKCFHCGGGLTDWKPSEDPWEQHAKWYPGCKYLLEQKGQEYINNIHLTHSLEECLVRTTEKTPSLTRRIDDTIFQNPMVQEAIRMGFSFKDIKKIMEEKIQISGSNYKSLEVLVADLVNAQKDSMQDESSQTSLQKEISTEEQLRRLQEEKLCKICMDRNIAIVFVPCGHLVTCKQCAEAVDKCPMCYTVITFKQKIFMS

[11] = tested on: XIP peptide (Xip251-270) binding; assay: XIP fragment 251-270 binding compounds – biochemical, small-molecule microarray, fluorescence 635/667 nm, 0.1 µg/mL protein, primary screen (AID 1182); conditions: fluorescent protein binding, 635 nm, higher = more signal, called active from +8 up or from −8 down
[12] = tested on: XIP peptide (Xip251-270); assay: compounds binding XIP fragment 251-270 – biochemical, small-molecule microarray, fluorescence 635/667 nm, 0.5 µg/mL protein, primary screen (AID 1183); conditions: fluorescence 635 nm, higher = more signal
[13] = blood-stage malaria parasite viability loss – strain 3D7, DAPI fluorescence, 100 nL, primary screen (AID 1184);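 note: parasites grown inside human red blood cells in medium with human serum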; conditions: P. falciparum 3D7 growth, 3 d, higher = more signal
[14] = target: Homeobox protein Hox-A13 (Mus musculus) (UniProt Q62424); assay: disruptors of Hoxa13 oligonucleotide interaction – biochemical, fluorescence polarization, labeled oligonucleotide, primary screen (AID 1185); conditions: Hoxa13:DNA binding, 15 min, higher = more signal, called active from +8 up or from −8 down
Homeobox protein Hox-A13 (Mus musculus), sequence (Q62424 whole entry, looked up): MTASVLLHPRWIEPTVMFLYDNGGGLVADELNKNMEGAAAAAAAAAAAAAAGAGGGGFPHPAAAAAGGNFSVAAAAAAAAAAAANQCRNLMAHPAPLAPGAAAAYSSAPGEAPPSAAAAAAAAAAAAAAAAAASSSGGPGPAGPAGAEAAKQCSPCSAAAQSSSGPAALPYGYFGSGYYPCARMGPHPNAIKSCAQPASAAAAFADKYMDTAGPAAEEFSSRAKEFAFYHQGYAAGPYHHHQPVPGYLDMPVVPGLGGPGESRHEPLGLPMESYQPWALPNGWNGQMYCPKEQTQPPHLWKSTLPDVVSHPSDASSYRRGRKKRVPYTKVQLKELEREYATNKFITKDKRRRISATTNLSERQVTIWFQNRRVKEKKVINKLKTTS

[15] = blockers of DNA damage checkpoint Chk1 activation – imaging, HeLa, hydroxyurea, phospho-Chk1 antibody, percent positive cells, primary screen (AID 1186); conditions: hydroxyurea-induced phospho-Chk1 immunofluorescence imaging, higher = more signal
[16] = blockers of DNA damage checkpoint Chk1 activation – imaging, HeLa, hydroxyurea, phospho-Chk1 nuclear intensity, primary screen (AID 1187); conditions: hydroxyurea-induced phospho-Chk1 immunofluorescence imaging, higher = more signal

Compound	z-score [1]	z-score [2]	z-score [3]	composite z-score [4]	z-score [5]	z-score [6]	z-score [7]	z-score [8]	z-score [9]	composite z-score [10]	composite z-score [11]	composite z-score [12]	z-score [13]	z-score [14]	z-score [15]	z-score [16]
CC(C)C(=C=CC[C@@H](O)c1ccc(OCCO)cc1)C[C@@H](O)COCc1ccccc1	0.932	-2.26 (inactive)	0.189 (inactive)	-2.2 (inactive)	0.919 (inactive)	-2 (inactive)	1.38 (inactive)	1.29 (inactive)	1.55	0.108	0.372 (inactive)	0.195	-2.45	-3.75 (inactive)	-1.27 (inactive)	-0.437 (inactive)
C=C[C@H](CO[Si](CC)(CC)CC)N(Cc1ccc(OC(C)=O)c(OC)c1)S(=O)(=O)c1ccc(Br)cc1	-0.423	-0.128 (inactive)	-0.649 (inactive)	-1.38 (inactive)	-0.649 (inactive)	0.292 (inactive)	0.93 (inactive)	1.67 (inactive)	-3.37	0.0487	1.38 (inactive)	0.88	0.378	0.476 (inactive)	-0.528 (inactive)	-0.508 (inactive)
C=C[C@@H](COC(=O)OC(C)(C)C)N(Cc1ccc(OC)cc1)S(=O)(=O)c1ccc(Br)cc1	0.163	0.119 (inactive)	0.67 (inactive)	-0.316 (inactive)	-0.177 (inactive)	0.378 (inactive)	-0.807 (inactive)	-0.667 (inactive)	-0.918	0.1	0.323 (inactive)	0.219	0.605	-0.981 (inactive)	0.344 (inactive)	0.447 (inactive)
COc1ccc(-c2cc3c(c(-c4ccc(Oc5ccccc5)cc4)n2)[Si](C(C)C)(C(C)C)OC3)cn1	-1.05	1.07 (inactive)	-0.29 (inactive)	0.568 (inactive)	-0.0391 (inactive)	1.24 (inactive)	-0.794 (inactive)	-0.973 (inactive)	-0.698	-0.0326	-0.0527 (inactive)	0.0792	-1.34	-1.79 (inactive)	-0.265 (inactive)	0.0655 (inactive)
O=C1O[C@H](c2ccccc2)[C@H](c2ccccc2)N2[C@H]1[C@@H](C(=O)N1CCCCCCC1)[C@]1(C(=O)Nc3ccc(C#CCCO)cc31)[C@H]2c1ccccc1OCCO	-0.118	1.09 (inactive)	-1.12 (inactive)	0.929 (inactive)	1.15 (inactive)	2.99 (inactive)	-0.805 (inactive)	-0.106 (inactive)	-2.97	2.87	9.51 (active)	1.07	-2.07	4.52 (inactive)	0.208 (inactive)	0.259 (inactive)
COc1cc2c(cc1O)C(C1CC1)N(Cc1sc3ccccc3c1Cl)CC2 (stereo not drawn)	-1.58	-18.3 (active)	-0.789 (inactive)	-0.931 (inactive)	-1.33 (inactive)	-22 (active)	0.531 (inactive)	-0.75 (inactive)	-1.42	-0.031	0.275 (inactive)	0.637	-1.23	-2.44 (inactive)	-0.147 (inactive)	0.302 (inactive)
COC(=O)[C@@]1(Cc2ccc(OC)cc2)[C@H]2c3cc(C(=O)N(C)C)n(CCc4ccccn4)c3C[C@H]2CN1C(=O)c1ccccc1	-1.31	2.55 (inactive)	-2.34 (inactive)	-0.0595 (inactive)	0.908 (inactive)	1.51 (inactive)	-1.2 (inactive)	-0.655 (inactive)	-1.93	0.264	-0.312 (inactive)	-0.7	-1.52	-2.39 (inactive)	0.808 (inactive)	0.0643 (inactive)
COCCOC(=O)N1C(=O)[C@@]2(c3ccccc31)[C@H](C(=O)N1CCc3cc(OC)c(OC)cc3C1)[C@H]1C(=O)O[C@H](c3ccccc3)[C@H](c3ccccc3)N1[C@@H]2c1ccc(OCCO)cc1	-0.484	1.26 (inactive)	-0.13 (inactive)	-0.76 (inactive)	2.41 (inactive)	2.61 (inactive)	-0.259 (inactive)	0.144 (inactive)	0.549	-0.0405	2.52 (inactive)	0.8	-2.33	1.9 (inactive)	0.111 (inactive)	0.55 (inactive)
COc1ccc(C(O)C2C=CC3C(=O)N(Cc4ccccc4)C(=O)C3N2n2cnnc2)cc1OCc1ccccc1 (stereo not drawn)	-0.299	0.278 (inactive)	0.708 (inactive)	-0.265 (inactive)	1.13 (inactive)	-0.271 (inactive)	1.31 (inactive)	-0.48 (inactive)	0.329	0.035	0.442 (inactive)	0.159	-0.951	-2.23 (inactive)	-0.537 (inactive)	-0.462 (inactive)
NC(=O)[C@@H]1[C@H]2C(=O)O[C@H](c3ccccc3)[C@H](c3ccccc3)N2[C@H](c2ccc(O)cc2)[C@@]12C(=O)Nc1ccccc12	0.363	-1.39 (inactive)	0.307 (inactive)	-0.565 (inactive)	0.449 (inactive)	-0.665 (inactive)	0.385 (inactive)	-0.766 (inactive)	-0.224	0.0073	0.138 (inactive)	0.507	-1.28	-5.09 (inactive)	-0.0838 (inactive)	-0.0447 (inactive)
COC(=O)[C@@]1(Cc2ccc(OC)cc2)[C@H]2c3cc(C(=O)N4CCCC4)n(Cc4ccc(O)c(OC)c4)c3C[C@H]2CN1C(=O)c1ccccc1	-1.76	1.19 (inactive)	-0.431 (inactive)	0.191 (inactive)	0.591 (inactive)	0.609 (inactive)	-0.446 (inactive)	-0.0429 (inactive)	-2.77	0.227	1.29 (inactive)	0.575	-1.65	-4.69 (inactive)	0.449 (inactive)	0.27 (inactive)
CO[C@H]1O[C@H](CO)[C@@H](OC(=O)Nc2cccc(F)c2)[C@H](OC(=O)Nc2ccccc2)[C@@H]1OC(=O)Nc1ccccc1	-1.62	0.706 (inactive)	-2.56 (inactive)	0.127 (inactive)	0.758 (inactive)	0.666 (inactive)	-0.002 (inactive)	-0.0057 (inactive)	-2.4	0.0623	1.23 (inactive)	0.82	-1.26	-6.57 (inactive)	0.108 (inactive)	0.358 (inactive)
CN1C(=O)C2C=CC(C(O)c3ccco3)N(Nc3ccccc3)C2C1=O (stereo not drawn)	-0.86	1.35 (inactive)	-0.944 (inactive)	1.24 (inactive)	1.41 (inactive)	1.61 (inactive)	-0.436 (inactive)	-0.0442 (inactive)	-0.328	0.42	-0.225 (inactive)	0.343	-0.142	-3.54 (inactive)	-0.221 (inactive)	-0.752 (inactive)
COc1cc(NN2C(C(O)c3ccco3)C=CC3C(=O)N(c4ccccc4)C(=O)C32)cc(OC)c1OC (stereo not drawn)	-1.41	1.58 (inactive)	-1.68 (inactive)	-2 (inactive)	0.711 (inactive)	0.178 (inactive)	-0.225 (inactive)	-1.32 (inactive)	-1.08	-0.081	0.318 (inactive)	0.737	-0.372	-3.83 (inactive)	0.153 (inactive)	-0.416 (inactive)
C=CCN1C(=O)[C@]2(O[C@H](CCn3cc([C@H](O)c4ccccc4)nn3)[C@@H]([Si](C)(C)c3ccc(OC)cc3)[C@@H]2C)c2cc(N3CCC3=O)ccc21	0.0514	0.743 (inactive)	-1.85 (inactive)	1.04 (inactive)	0.0245 (inactive)	2.44 (inactive)	0.518 (inactive)	-0.0117 (inactive)	-1.67	0.0623	0.393 (inactive)	0.128	-2.89	-5.76 (inactive)	-0.318 (inactive)	-0.171 (inactive)
COCCOC(=O)N1C(=O)[C@@]2(c3cc(C#CCNC(N)=O)ccc31)[C@H](C(=O)N1CCN(c3ncccn3)CC1)[C@H]1C(=O)O[C@H](c3ccccc3)[C@H](c3ccccc3)N1[C@@H]2c1ccc(OCCO)cc1	-0.488	1.51 (inactive)	-0.814 (inactive)	-0.0103 (inactive)	2.43 (inactive)	2.16 (inactive)	0.142 (inactive)	0.567 (inactive)	-0.83	0.0627	0.0897 (inactive)	0.697	-0.939	0.245 (inactive)	0.138 (inactive)	0.0943 (inactive)
CCOC(=O)C[C@H]1[C@H](OC(=O)c2ccc(C(=O)c3ccccc3)cc2)[C@@H](NC(=O)c2ccc3ccccc3c2)c2cc(OCCCO)ccc2N1C(=O)Cc1ccc(OC)cc1	-0.0265	-0.291 (inactive)	0.238 (inactive)	-0.148 (inactive)	-0.382 (inactive)	0.4 (inactive)	-0.276 (inactive)	0.471 (inactive)	0.287	-0.12	0.135 (inactive)	-0.011	-1.06	-1.59 (inactive)	-0.0477 (inactive)	-0.0525 (inactive)
CC#CC(=O)Oc1ccccc1C=CC(=O)OCC	1.86	-10.4 (active)	0.302 (inactive)	-0.155 (inactive)	1.21 (inactive)	-1.34 (inactive)	0.23 (inactive)	0.51 (inactive)	0.485	-0.162	0.0524 (inactive)	0.106	-0.418	-2.38 (inactive)	0.367 (inactive)	0.195 (inactive)
